Results taken from the supplement of paper PMC10849652.
Targets with a hit are over-represented here; the source holds about 7,900 in all. About 0.6% of all pairs of compound and target were hits. Unmarked numbers belong to inactive results.

Experiments:
Assay in all cases: log2 fold change, soluble protein after heating vs DMSO (PISA); higher = thermal stabilisation; K562 cells, 10 uM, 30 min; active = over 0.2 and 3.5 SD of the protein, either way, in both replicates (recomputed)
[1] = compound: COC1=CC=C(C=C1)CN2C=CC3=C2C=C(C=C3)C(=O)NO
Procedure, shortened: (§1)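 Aliquots of K562 cells (2×10^6 cells/mL) treated with 10 μM compound for 30 min were heated for 3 min over 48°C-58°C. After pooling and extraction in PBS with 0.5% NP-40 at 4°C, soluble protein from a 21,000xg, 90 min spin was quantified by TMTpro 16plex LC-MS/MS with channel sums equalised. Thermal stability is expressed against control samples, from duplicates, as a log2 fold change.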

filanesib = compound: CON(C)C(=O)N1N=C(c2cc(F)ccc2F)S[C@@]1(CCCN)c1ccccc1 [filanesib]
Procedure, shortened: as §1

zotarolimus = compound: CO[C@H]1C[C@@H]2CC[C@@H](C)[C@@](O)(O2)C(=O)C(=O)N2CCCC[C@H]2C(=O)O[C@H]([C@H](C)C[C@@H]2CC[C@H](n3cnnn3)[C@H](OC)C2)CC(=O)[C@H](C)/C=C(\C)[C@@H](O)[C@@H](OC)C(=O)[C@H](C)C[C@H](C)/C=C/C=C/C=C/1C [zotarolimus]
Procedure, shortened: as §1

idasanutlin = compound: COc1cc(C(=O)O)ccc1NC(=O)[C@@H]1N[C@@H](CC(C)(C)C)[C@](C#N)(c2ccc(Cl)cc2F)[C@H]1c1cccc(Cl)c1F [idasanutlin]
Procedure, shortened: as §1

alisertib = compound: COc1cc(Nc2ncc3c(n2)-c2ccc(Cl)cc2C(c2c(F)cccc2OC)=NC3)ccc1C(=O)O [alisertib]
Procedure, shortened: as §1

[2] = compound: COc1cc2nc(-c3cc(F)ccc3O)nc(N[C@@H]3CNC[C@H]3C(C)(C)O)c2cc1OC
Procedure, shortened: as §1

gefitinib = compound: COc1cc2ncnc(Nc3ccc(F)c(Cl)c3)c2cc1OCCCN1CCOCC1 [gefitinib]
Procedure, shortened: as §1

[3] = compound: COc1cccc2cc(-c3nc([C@H]4CC[C@H](C(=O)O)CC4)n4ncnc(N)c34)[nH]c12
Procedure, shortened: as §1

lapatinib = compound: CS(=O)(=O)CCNCc1ccc(-c2ccc3ncnc(Nc4ccc(OCc5cccc(F)c5)c(Cl)c4)c3c2)o1 [lapatinib]
Procedure, shortened: as §1

pictilisib = compound: CS(=O)(=O)N1CCN(Cc2cc3nc(-c4cccc5[nH]ncc45)nc(N4CCOCC4)c3s2)CC1 [pictilisib]
Procedure, shortened: as §1

[4] = compound: CS(=O)(=O)c1ccc(-c2cnc(N)c(C(=O)Nc3ccccc3)n2)cc1
Procedure, shortened: as §1

crizotinib = compound: C[C@@H](Oc1cc(-c2cnn(C3CCNCC3)c2)cnc1N)c1c(Cl)ccc(F)c1Cl [crizotinib]
Procedure, shortened: as §1

[5] = compound: C[C@@H]1COCCN1C2=NC(=NC(=C2)C3(CC3)S(=O)(=O)C)C4=C5C=CNC5=CC=C4
Procedure, shortened: as §1

[6] = compound: C[C@H](C1=CC=C(C=C1)C(=O)NC2=C3C=CNC3=NC=C2)N
Procedure, shortened: as §1

duvelisib = compound: C[C@H](Nc1ncnc2nc[nH]c12)c1cc2cccc(Cl)c2c(=O)n1-c1ccccc1 [duvelisib]
Procedure, shortened: as §1

gandotinib = compound: Cc1cc(Nc2cc(CN3CCOCC3)c3nc(C)c(Cc4ccc(Cl)cc4F)n3n2)n[nH]1 [gandotinib]
Procedure, shortened: as §1

tozasertib = compound: Cc1cc(Nc2cc(N3CCN(C)CC3)nc(Sc3ccc(NC(=O)C4CC4)cc3)n2)n[nH]1 [tozasertib]
Procedure, shortened: as §1

[7] = compound: Cc1cc(SCc2sc(-c3ccc(C(F)(F)F)cc3)nc2C)ccc1OCC(=O)O
Procedure, shortened: as §1

doramapimod = compound: Cc1ccc(-n2nc(C(C)(C)C)cc2NC(=O)Nc2ccc(OCCN3CCOCC3)c3ccccc23)cc1 [doramapimod]
Procedure, shortened: as §1

ispinesib = compound: Cc1ccc(C(=O)N(CCCN)[C@@H](c2nc3cc(Cl)ccc3c(=O)n2Cc2ccccc2)C(C)C)cc1 [ispinesib]
Procedure, shortened: as §1

Chain of UniProt P30626 (P30626 whole entry, looked up): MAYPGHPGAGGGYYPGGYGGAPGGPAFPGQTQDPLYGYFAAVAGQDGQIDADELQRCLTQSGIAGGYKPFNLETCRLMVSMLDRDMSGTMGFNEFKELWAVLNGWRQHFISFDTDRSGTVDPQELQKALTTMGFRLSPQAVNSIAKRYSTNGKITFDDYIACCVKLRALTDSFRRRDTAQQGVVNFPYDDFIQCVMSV
Chain of UniProt O75494 (O75494 whole entry, looked up): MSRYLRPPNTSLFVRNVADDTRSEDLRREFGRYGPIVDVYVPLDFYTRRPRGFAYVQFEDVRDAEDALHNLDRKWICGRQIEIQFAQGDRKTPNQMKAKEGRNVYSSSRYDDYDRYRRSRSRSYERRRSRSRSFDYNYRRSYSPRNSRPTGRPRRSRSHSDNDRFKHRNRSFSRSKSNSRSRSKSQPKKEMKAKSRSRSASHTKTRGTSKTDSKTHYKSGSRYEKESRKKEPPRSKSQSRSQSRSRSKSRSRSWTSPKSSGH
Chain of UniProt Q9UNL2 (Q9UNL2 whole entry, looked up): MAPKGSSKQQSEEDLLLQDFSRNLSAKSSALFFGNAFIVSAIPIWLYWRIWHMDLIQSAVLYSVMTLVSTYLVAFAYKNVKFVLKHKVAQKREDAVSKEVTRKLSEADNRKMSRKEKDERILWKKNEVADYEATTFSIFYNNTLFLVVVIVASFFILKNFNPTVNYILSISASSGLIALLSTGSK
Chain of UniProt Q08945 (Q08945 whole entry, looked up): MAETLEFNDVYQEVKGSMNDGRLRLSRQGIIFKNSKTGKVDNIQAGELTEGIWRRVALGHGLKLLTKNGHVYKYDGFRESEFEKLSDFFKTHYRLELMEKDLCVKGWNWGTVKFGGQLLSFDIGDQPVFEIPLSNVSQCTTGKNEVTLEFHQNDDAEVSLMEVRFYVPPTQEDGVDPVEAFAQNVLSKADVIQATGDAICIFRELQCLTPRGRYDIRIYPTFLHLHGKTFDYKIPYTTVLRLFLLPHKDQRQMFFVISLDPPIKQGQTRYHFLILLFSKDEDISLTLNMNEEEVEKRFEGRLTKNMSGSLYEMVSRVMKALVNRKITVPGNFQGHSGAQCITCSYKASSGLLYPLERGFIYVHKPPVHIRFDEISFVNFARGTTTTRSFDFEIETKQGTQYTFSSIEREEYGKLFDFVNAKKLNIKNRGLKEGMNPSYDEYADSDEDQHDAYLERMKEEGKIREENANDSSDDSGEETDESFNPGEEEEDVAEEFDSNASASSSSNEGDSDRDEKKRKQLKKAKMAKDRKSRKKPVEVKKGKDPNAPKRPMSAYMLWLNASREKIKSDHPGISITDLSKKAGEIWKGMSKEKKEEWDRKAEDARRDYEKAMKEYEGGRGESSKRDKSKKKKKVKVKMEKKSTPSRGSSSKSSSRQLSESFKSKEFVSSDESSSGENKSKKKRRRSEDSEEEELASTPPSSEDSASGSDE
Chain of UniProt P23497 (P23497 whole entry, looked up): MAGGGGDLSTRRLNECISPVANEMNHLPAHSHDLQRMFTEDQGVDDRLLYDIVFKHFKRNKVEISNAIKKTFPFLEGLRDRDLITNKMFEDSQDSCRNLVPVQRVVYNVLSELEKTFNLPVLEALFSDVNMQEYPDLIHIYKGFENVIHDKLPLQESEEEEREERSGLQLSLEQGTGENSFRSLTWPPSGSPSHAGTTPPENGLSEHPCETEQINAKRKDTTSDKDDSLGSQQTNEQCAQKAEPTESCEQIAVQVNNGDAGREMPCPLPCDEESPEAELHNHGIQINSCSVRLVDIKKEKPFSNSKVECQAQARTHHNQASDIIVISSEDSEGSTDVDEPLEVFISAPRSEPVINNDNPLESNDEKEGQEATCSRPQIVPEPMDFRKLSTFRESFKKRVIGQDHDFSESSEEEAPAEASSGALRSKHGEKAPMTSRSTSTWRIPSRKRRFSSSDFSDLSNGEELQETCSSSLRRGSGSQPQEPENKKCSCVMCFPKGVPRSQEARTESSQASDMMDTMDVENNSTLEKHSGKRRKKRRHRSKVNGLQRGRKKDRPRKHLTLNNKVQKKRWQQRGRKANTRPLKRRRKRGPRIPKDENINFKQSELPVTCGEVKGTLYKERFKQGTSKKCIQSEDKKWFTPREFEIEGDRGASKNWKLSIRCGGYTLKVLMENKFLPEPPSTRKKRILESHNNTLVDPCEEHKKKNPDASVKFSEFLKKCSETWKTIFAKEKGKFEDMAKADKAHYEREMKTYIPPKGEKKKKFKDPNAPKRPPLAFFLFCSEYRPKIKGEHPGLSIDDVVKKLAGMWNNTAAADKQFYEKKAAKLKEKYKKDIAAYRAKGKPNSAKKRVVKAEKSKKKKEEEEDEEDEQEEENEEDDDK
Chain of UniProt Q9BZJ4 (Q9BZJ4 whole entry, looked up): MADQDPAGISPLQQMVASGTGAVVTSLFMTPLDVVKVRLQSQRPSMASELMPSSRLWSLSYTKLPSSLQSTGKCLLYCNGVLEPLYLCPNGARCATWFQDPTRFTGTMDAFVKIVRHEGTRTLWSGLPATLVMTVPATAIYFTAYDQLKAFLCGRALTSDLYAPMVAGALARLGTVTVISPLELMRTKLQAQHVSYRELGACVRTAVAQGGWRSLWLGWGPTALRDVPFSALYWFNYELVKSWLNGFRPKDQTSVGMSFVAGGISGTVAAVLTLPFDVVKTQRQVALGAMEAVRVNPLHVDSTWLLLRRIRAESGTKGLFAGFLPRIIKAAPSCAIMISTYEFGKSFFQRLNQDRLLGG
Chain of UniProt Q01082 (Q01082 whole entry, looked up): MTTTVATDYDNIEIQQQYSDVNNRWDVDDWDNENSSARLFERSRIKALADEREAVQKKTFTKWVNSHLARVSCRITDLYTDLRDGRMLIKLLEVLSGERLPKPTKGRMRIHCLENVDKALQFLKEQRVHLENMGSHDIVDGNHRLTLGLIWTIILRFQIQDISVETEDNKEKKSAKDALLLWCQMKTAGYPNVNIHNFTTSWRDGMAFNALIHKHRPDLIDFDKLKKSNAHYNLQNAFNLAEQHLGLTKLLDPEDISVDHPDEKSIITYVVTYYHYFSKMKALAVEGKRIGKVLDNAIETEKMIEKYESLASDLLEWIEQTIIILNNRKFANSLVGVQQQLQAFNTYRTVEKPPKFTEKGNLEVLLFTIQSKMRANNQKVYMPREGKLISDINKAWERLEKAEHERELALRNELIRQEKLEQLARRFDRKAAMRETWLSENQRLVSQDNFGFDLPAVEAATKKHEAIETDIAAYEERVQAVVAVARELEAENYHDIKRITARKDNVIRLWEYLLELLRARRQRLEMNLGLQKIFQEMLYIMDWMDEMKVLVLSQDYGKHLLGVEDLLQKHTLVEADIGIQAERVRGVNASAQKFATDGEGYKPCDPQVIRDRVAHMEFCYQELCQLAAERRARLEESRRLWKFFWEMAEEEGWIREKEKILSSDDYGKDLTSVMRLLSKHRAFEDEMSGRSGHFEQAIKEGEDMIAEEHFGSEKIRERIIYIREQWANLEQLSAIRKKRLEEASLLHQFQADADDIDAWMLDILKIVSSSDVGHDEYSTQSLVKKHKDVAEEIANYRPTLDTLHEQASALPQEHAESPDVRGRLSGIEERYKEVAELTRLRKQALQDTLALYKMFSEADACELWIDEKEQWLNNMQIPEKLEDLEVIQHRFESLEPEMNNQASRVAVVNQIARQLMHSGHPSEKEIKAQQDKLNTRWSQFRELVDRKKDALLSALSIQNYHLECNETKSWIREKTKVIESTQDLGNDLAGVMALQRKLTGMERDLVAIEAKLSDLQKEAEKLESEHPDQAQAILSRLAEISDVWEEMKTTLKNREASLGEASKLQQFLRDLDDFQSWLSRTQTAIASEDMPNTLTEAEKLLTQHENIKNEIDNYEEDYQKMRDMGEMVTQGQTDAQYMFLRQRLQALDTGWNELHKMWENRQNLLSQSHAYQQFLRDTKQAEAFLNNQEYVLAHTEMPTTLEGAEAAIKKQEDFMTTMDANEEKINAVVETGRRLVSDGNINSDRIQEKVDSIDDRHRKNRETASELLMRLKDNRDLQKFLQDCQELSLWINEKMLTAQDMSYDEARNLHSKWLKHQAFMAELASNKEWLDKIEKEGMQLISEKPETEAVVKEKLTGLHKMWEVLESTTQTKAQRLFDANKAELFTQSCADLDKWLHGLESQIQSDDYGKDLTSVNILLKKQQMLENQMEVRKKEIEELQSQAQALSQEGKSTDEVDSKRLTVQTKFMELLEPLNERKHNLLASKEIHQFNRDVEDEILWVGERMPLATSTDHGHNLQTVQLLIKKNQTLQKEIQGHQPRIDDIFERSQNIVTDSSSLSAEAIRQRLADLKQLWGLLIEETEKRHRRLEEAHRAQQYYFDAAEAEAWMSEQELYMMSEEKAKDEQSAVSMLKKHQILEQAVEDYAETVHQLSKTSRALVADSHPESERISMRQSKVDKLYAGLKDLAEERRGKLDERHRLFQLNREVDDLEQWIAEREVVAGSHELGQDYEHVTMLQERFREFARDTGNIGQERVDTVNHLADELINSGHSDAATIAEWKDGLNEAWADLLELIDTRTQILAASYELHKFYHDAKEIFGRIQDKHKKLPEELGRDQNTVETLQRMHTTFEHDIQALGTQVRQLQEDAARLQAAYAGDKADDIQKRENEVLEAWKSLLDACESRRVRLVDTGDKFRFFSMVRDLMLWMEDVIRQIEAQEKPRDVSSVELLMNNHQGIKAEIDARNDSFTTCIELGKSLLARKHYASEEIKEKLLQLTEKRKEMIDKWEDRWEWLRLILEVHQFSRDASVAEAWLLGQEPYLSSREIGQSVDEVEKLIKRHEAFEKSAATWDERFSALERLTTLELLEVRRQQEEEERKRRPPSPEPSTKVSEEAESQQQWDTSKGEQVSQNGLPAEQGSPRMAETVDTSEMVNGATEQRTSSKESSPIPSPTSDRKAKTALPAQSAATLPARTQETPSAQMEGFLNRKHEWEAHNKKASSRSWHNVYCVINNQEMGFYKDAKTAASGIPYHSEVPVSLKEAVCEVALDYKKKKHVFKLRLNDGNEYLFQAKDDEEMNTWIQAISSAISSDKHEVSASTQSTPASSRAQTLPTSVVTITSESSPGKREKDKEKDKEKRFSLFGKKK

| Target | log2 fold change [1] | log2 fold change (filanesib) | log2 fold change (zotarolimus) | log2 fold change (idasanutlin) | log2 fold change (alisertib) | log2 fold change [2] | log2 fold change (gefitinib) | log2 fold change [3] | log2 fold change (lapatinib) | log2 fold change (pictilisib) | log2 fold change [4] | log2 fold change (crizotinib) | log2 fold change [5] | log2 fold change [6] | log2 fold change (duvelisib) | log2 fold change (gandotinib) | log2 fold change (tozasertib) | log2 fold change [7] | log2 fold change (doramapimod) | log2 fold change (ispinesib) |
| --- | --- | --- | --- | --- | --- | --- | --- | --- | --- | --- | --- | --- | --- | --- | --- | --- | --- | --- | --- | --- |
| SSRP1 (UniProt Q08945) | 0.118 | 0.023 | 0.036 | -0.005 | -0.037 | -0.05 | 0.028 | -0.014 | 0.008 | -0.026 | -0.024 | -0.018 | 0.144 | -0.088 | 0.029 | -0.029 | 0.087 | 0.072 | -0.027 | 0.048 |
| SRI (UniProt P30626) | -0.015 | 0.053 | 0.133 | -0.031 | -0.035 | -0.109 | 0.01 | 0.023 | 0.008 | -0.04 | -0.061 | 0.082 | 0.159 | -0.139 | 0.212 | -0.03 | 0.106 | 0.066 | -0.032 | 0.353 (active) |
| SP100 isoform 4 (UniProt P23497) | 0.05 | 0 | 0.013 | -0.022 | -0.026 | -0.242 (active) | 0.024 | 0.036 | 0.188 | 0.013 | -0.002 | 0.062 | 0.071 | -0.1 | 0.074 | -0.008 | 0.033 | -0.016 | -0.046 | 0.062 |
| SNRPD3 (UniProt P62318) | -0.169 | 0.152 | -0.051 | 0.025 | -0.132 | 0.039 | -0.019 | 0.023 | 0.028 | 0.064 | -0.102 | 0.011 | 0.036 | 0.041 | 0.039 | 0.034 | -0.035 | -0.04 | 0.055 | 0.006 |
| SPINDOC (UniProt Q9BUA3) | 0.165 | 0.221 | -0.02 | 0.008 | -0.113 | 0.145 | 0.073 | 0.017 | -0.045 | -0.117 | 0.09 | 0.104 | -0.059 | -0.074 | -0.296 | -0.001 | 0.14 | 0.053 | 0.097 | -0.008 |
| STRN (UniProt O43815) | -0.002 | -0.002 | 0.052 | -0.018 | -0.083 | -0.003 | 0.02 | 0.017 | 0.015 | 0.006 | 0.016 | 0.068 | -0.004 | -0.125 | 0.046 | -0.048 | 0.048 | 0.076 | -0.018 | 0.198 |
| TBC1D5 isoform 2 (UniProt Q92609) | 0.048 | -0.01 | 0.048 | -0.052 | -0.021 | 0.006 | -0.031 | 0.003 | -0.062 | -0.091 | 0 | -0.24 | -0.003 | 0.084 | -0.072 | -0.255 | 0.007 | 0.142 | -0.031 | -0.268 |
| TAF9 (UniProt Q16594) | 0.066 | 0.109 | -0.018 | 0.056 | -0.109 | 0.024 | 0.01 | 0.019 | -0.028 | -0.017 | -0.029 | 0.043 | 0.007 | 0.116 | 0.009 | -0.047 | -0.034 | -0.131 | -0.019 | -0.007 |
| SMAP2 (UniProt Q8WU79) | -0.029 | 0.048 | 0.045 | -0.039 | 0.11 | 0.247 (active) | 0.043 | -0.072 | -0.009 | -0.015 | 0.04 | 0.097 | 0.015 | 0.04 | 0.02 | -0.011 | 0.058 | 0.096 | -0.047 | -0.006 |
| SMAD9 (UniProt O15198) | -0.002 | 0.009 | -0.033 | -0.132 | -0.014 | -0.012 | 0.066 | -0.005 | 0.051 | 0.148 | 0.016 | 0.019 | 0.068 | 0.037 | 0.014 | -0.197 | -0.069 | 0.074 | -0.013 | -0.169 |
| SSR3 isoform 2 (UniProt Q9UNL2) | -0.236 | -0.107 | 0.087 | 0.066 | -0.015 | -0.013 | 0.003 | 0.08 | 0.006 | -0.096 | 0.021 | -0.043 | 0.05 | -0.458 (active) | 0.012 | 0.281 | 0.003 | -0.038 | 0.034 | 0.021 |
| STARD7 (UniProt Q9NQZ5) | 0.006 | -0.094 | 0.006 | -0.063 | 0.027 | -0.171 | -0.035 | 0.031 | 0.003 | 0.01 | 0.023 | -0.051 | 0.045 | -0.114 | 0.034 | -0.168 | -0.024 | 0.023 | 0.021 | -0.01 |
| SPTBN1 (UniProt Q01082) | -0.037 | 0.102 | 0.045 | 0.053 | -0.073 | 0.02 | 0.084 | -0.076 | 0.031 | 0.007 | 0.018 | 0.042 | 0.008 | 0.039 | 0.016 | -0.039 | 0.046 | 0.094 | 0.021 | 0.03 |
| STAT5A (UniProt P42229) | 0.034 | 0.018 | 0.094 | 0.032 | -0.056 | 0.009 | 0.047 | -0.128 | 0 | -0.096 | 0.02 | -0.002 | 0.08 | -0.036 | 0.019 | -0.033 | 0.119 | 0.14 | -0.047 | 0.275 |
| SLC25A39 (UniProt Q9BZJ4) | -0.069 | -0.255 | 0.073 | -0.115 | 0.123 | -0.49 | -0.344 | 0.224 | -0.044 | -0.072 | -0.029 | -0.025 | 0.14 | -0.165 | 0.044 | 0.075 | 0.269 | -0.08 | -0.079 | -0.523 |
| SRSF10 (UniProt O75494) | -0.102 | 0.424 | -0.157 | 0.388 | -0.099 | -0.169 | -0.009 | -0.056 | 0.101 | -0.042 | -0.176 | 0.153 | -0.539 | 0.259 | -0.139 | 0.183 | 0.095 | 0.036 | 0.222 | -0.172 |
